Measured values reported in PubChem BioAssay (Tox21).
Results filed as inconclusive are left out. A call without a number means that no potency is given here. Calls of active or inactive are those of the source. The call rests on the fitted dose curve.

Assay: cAMP Responsive Elements (CRE) small molecule agonists, cell-based qHTS assay (AID 1963590)
Conditions: CRE-bla HEK293T, beta-lactamase FRET ratio, 3 h; series mostly up to 92.4 µM
Text: U.S. Tox21 Program National Center for Advancing Translational Sciences [NCATS] Division of Preclinical Innovation [DPI] U.S. Environmental Protection Agency [EPA] National Institutes of Environmental Health Sciences [NIEHS] National Toxicology Program [NTP] U.S. Food and Drug Administration [FDA] Tox21 Assay Overview: CREB (cyclic-AMP Responsive Element Binding Protein) is a cellular transcription factor. It binds to certain DNA sequences called cAMP Responsive Elements (CRE) and regulates the transcription of the genes. […] This cell line can be used to find agonists/antagonists of the cyclic AMP signaling pathway. The activation of the report gene under culture conditions can be detected by fluorescence intensity. This cell line has been used to screen the Tox21 10K compound library to identify agonists that induce oxidative stress.
Tox21 Assay Protocol Summary: CRE-bla Hek 293T cells were suspended in assay medium (DMEM containing 10% dialyzed FBS, 0.1 mM NEAA, 1 mM sodium pyruvate and 25 mM HEPES) and dispensed at 2,000 cells/5 uL /well into 1536-well black wall/clear bottom plates using a Multidrop Combi (ThermoFisher Scientific, Waltham, MA) dispenser. After the assay plates were incubated at 37 C/5% CO2 for 18 hrs, 23 nL of compounds dissolved in DMSO, positive controls or DMSO only was transferred to the assay plate by a pintool workstation (Kalypsys, San Diego, CA). After the plates were incubated at 37 C/5% CO2 for 3 hrs, 1 uL of LiveBLAzer B/G FRET substrate (Invitrogen, Carlsbad, CA) was added to each well using Bioraptr Flying Reagent Dispenser (FRD, Aurora Discovery, San Diego, CA). The plates were incubated at room temperature for 2 h.
In the case of `CC(=O)c1sc(C)nc1C`, the Potency is reported as “inactive”. In the case of `C=C(C)C(=O)OCCC[Si](Cl)(Cl)Cl`, the Potency is reported as “inactive”. With `CC(=O)c1ccc2ccccc2c1` the Potency was “inactive”. In the case of `CCOC(=O)N1CCC(=C2c3ccc(Cl)cc3CCc3cccnc32)CC1`, the Potency is reported as “inactive”. With `FC(F)(F)c1ccccc1Cl` the Potency was “inactive”. In the case of `N#C[C@@H]1C[C@@H]2C[C@@H]2N1C(=O)[C@@H](N)C12CC3CC(CC(O)(C3)C1)C2`, the Potency is reported as “inactive”. For `C=CC(C)(CCC=C(C)C)OC=O` (stereo not given), the Potency was “inactive”. For `O=C(CCNNC(=O)c1ccncc1)NCc1ccccc1`, the Potency was “inactive”. For `CCOC(C)(C)C`, the Potency was “inactive”. For `CCCCC(CC)COC(=O)CCCCCCCC(=O)OCC(CC)CCCC` (stereo not given), the Potency was “inactive”. In the case of `CN(C)Cc1ccccc1O`, the Potency is reported as “inactive”. For `CCc1ccc(C=O)cc1`, the Potency was “inactive”. In the case of `NC(=O)NS(=O)(=O)c1ccc(Cl)cc1`, the Potency is reported as “inactive”. With `CC(C)(C)c1ccc(O)c(O)c1` the Potency was “inactive”. In the case of `NCCc1ccc(O)c(O)c1`, the Potency is reported as “inactive”. For `CC(C)c1cc2c(cc1S(=O)(=O)O)[C@@]1(C)CCC[C@@](C)(C(=O)O)[C@@H]1CC2`, the Potency was “inactive”. In the case of `CN(C)/N=N/c1nc[nH]c1C(N)=O`, the Potency is reported as “inactive”. With `CCC(C)C1CCCCC1=O` (stereo not given) the Potency was “inactive”. For `O=C1C=CC(=O)O1`, the Potency was “inactive”. With `NS(=O)(=O)c1ccccc1Cl` the Potency was “inactive”. In the case of `C=CC(=O)O[C@H]1C[C@@H]2CC[C@@]1(C)C2(C)C`, the Potency is reported as “inactive”. With `CC(CCC(=O)O)C(=O)O` (stereo not given) the Potency was “inactive”. In the case of `Cc1cccc(Cl)c1`, the Potency is reported as “inactive”. With `CC(=O)CC(=O)Nc1ccccc1` the Potency was “inactive”. For `CC(C)CC(O)CC(C)C`, the Potency was “inactive”. In the case of `CCCC[O][Al]([O]CCCC)[O]CCCC`, the Potency is reported as “inactive”. With `CCc1occc(=O)c1O` the Potency was “inactive”. In the case of `Nc1cccc(N)n1`, the Potency is reported as “inactive”. With `OC[C@H]1O[C@@H](O[C@H]2[C@H](O)[C@@H](O)[C@H](O)O[C@@H]2CO)[C@H](O)[C@@H](O)[C@H]1O` the Potency was “inactive”. In the case of `C[Si](C)O[Si](C)(C)O[Si](C)(C)O[Si](C)C`, the Potency is reported as “inactive”. For `CC1=CC(=O)[C@H]2C[C@@H]1C2(C)C`, the Potency was “inactive”. With `CN(C)c1cccc(O)c1` the Potency was “inactive”. In the case of `C1CCC2OC2C1` (stereo not given), the Potency is reported as “inactive”. For `CCCCCCCO`, the Potency was “inactive”. For `CCCOC(C(=O)OC1CCN(C)CC1)(c1ccccc1)c1ccccc1`, the Potency was “inactive”. In the case of `C=CC(=O)NC(C)C`, the Potency is reported as “inactive”. For `CCC(=O)OC`, the Potency was “inactive”. In the case of `O=C(O)c1ccccc1OP(=O)(O)O`, the Potency is reported as “inactive”. For `O=C(O)c1ccco1`, the Potency was “inactive”. With `N#[N+]c1ccc2c(S(=O)(=O)[O-])cccc2c1O` the Potency was “inactive”.
